For 17 molecules, outcome and AC50 results are on record in PubChem BioAssay (EPA / NIEHS).

A short description of assay [1]: ATG_ISRE_CIS: Attagene CIS-FACTORIAL HepG2 Assay for human Interferon Regulatory Factor 1 (IRF1) binding to an Interferon-Stimulated Response Element (ISRE) (AID 2282948). Conditions: HepG2 ISRE cis-reporter (Attagene), mRNA transcription readout; actives raise or lower the signal. In outline: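 HepG2 cells transiently transfected with multiplexed cis-promoter reporter units; after 24 h compound exposure, reporter mRNA quantified by RT-PCR, FAM labelling, HpaI digestion and capillary electrophoresis. Bidirectional fit versus DMSO baseline.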

Assay [2] is described as follows: ATG_M_32_CIS: Attagene CIS-FACTORIAL HepG2 Assay for M32 Transcription Factor (Internal Marker) (AID 2282949).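 Note: background control marker of the multiplexed CIS panel rather than a real target.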 Conditions: HepG2 Attagene cis-factorial M32 reporter, mRNA; actives raise or lower the signal. In outline: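 Fluorescent capillary electrophoresis peaks of HpaI-digested, FAM-labelled RT-PCR reporter products give the signal. Source: transiently transfected human liver HepG2 cells, 24 h after chemical dosing; bidirectional fitting against DMSO.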

The target of assay [3] is Hypoxia-inducible factor 1-alpha (Homo sapiens) (UniProt Q16665). The assay can be described thus: ATG_HIF1a_CIS: Attagene CIS-FACTORIAL HepG2 Assay for human Hypoxia Inducible Factor 1 (HIF1A) (AID 2282951). Conditions: HepG2 Attagene cis-factorial HIF1a reporter transcription; actives raise or lower the signal. In outline:
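HepG2 cells transiently transfected with multiplexed cis-promoter reporter units; reporter mRNA read 24 h after dosing by RT-PCR, 6-FAM primer-extension labelling, HpaI digestion and capillary electrophoresis. Bidirectional fit versus DMSO baseline.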

In assay [4] the target is Hepatocyte nuclear factor 6 (Homo sapiens) (UniProt Q9UBC0). In words: ATG_HNF6_CIS: Attagene CIS-FACTORIAL HepG2 Assay for human Hepatocyte Nuclear Factor 6 (HNF6) (AID 2282952). Conditions: HepG2 Attagene cis-factorial HNF6 reporter transcription; actives raise or lower the signal. In outline:
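Multiplexed mRNA reporter assay in transfected HepG2; 24 h dosing; RT-PCR plus capillary electrophoresis fluorescence; DMSO-referenced bidirectional curve fitting.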

The target in assay [5] is Heat shock factor protein 1 (Homo sapiens) (UniProt Q00613). In words: ATG_HSE_CIS: Attagene CIS-FACTORIAL HepG2 Assay for human Heat Shock Transcription Factor 1 (HSE) (AID 2282953). Conditions: HepG2 HSE cis-reporter, Attagene RNA transcription; actives raise or lower the signal. In outline:
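HepG2 cells transiently transfected with multiple reporter transcription units under cis-regulatory promoter control, measuring endogenous transcription factor activity. After 24 h chemical exposure, reporter mRNA quantified by RT-PCR, fluorescent labelling, HpaI digestion and capillary electrophoresis; bidirectional fit versus DMSO.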

The nature of assay [6]: ATG_MRE_CIS: Attagene CIS-FACTORIAL HepG2 Assay for human Metal Responsive Element (MRE) (AID 2282954). Conditions: HepG2 MRE cis-reporter transcription, Attagene multiplex; actives raise or lower the signal. In outline:
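HepG2 cells transiently transfected with cis-element-driven reporter units; mRNA measured 24 h after dosing. Reporter transcripts quantified by RT-PCR, FAM labelling, HpaI digestion and capillary electrophoresis; bidirectional fit versus DMSO.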

A short description of assay [7]: ATG_PBREM_CIS: Attagene CIS-FACTORIAL HepG2 Assay for human Phenobarbital-responsive Enhancer Module (PBREM) (AID 2282955). Conditions: HepG2 PBREM cis-reporter, Attagene multiplexed transcription; actives raise or lower the signal. In outline:
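HepG2 cells transiently transfected with multiple cis-regulated reporter transcription units; endogenous factor activity at the PBREM element measured as reporter mRNA 24 h after dosing, via RT-PCR and capillary electrophoresis of fluorescent fragments; bidirectional fitting versus DMSO.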

Assay [8] deals with Paired box protein Pax-6 (Homo sapiens) (UniProt P26367). The assay can be described thus: ATG_Pax6_CIS: Attagene CIS-FACTORIAL HepG2 Assay for human Paired Box 6 (PAX6) (AID 2282956). Conditions: HepG2 CIS-FACTORIAL PAX6 reporter transcription, RNA readout; actives raise or lower the signal. In outline:
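HepG2 cells transiently transfected with multiplexed cis-promoter reporter units (endogenous TF activity) were dosed for 24 h. Reporter mRNA was quantified by RT-PCR, 6-FAM labeling, HpaI digestion and capillary electrophoresis; bidirectional fitting versus DMSO baseline.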

Assay [9] in a line: ATG_PXRE_CIS: Attagene CIS-FACTORIAL HepG2 Assay for human Pregnane X Receptor Element (PXRE) (AID 2282957). Conditions: HepG2 Attagene CIS-FACTORIAL PXRE reporter, mRNA; actives raise or lower the signal. In outline:
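Cells: HepG2, transiently transfected reporter units under cis promoter control. Exposure: 24 h. Detection: reporter mRNA via RT-PCR/CE fluorescence; bidirectional fitting, DMSO-referenced.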

More than one record can exist for a structure, and the calls need not agree. Active and inactive are the calls of the source. Rule for the calls: active = hit-call score of the fitted dose curve at least 0.9, where 1 is the maximum; inactive = score below 0.9.

Sequence of Hepatocyte nuclear factor 6 (Homo sapiens) (Q9UBC0 whole entry, looked up): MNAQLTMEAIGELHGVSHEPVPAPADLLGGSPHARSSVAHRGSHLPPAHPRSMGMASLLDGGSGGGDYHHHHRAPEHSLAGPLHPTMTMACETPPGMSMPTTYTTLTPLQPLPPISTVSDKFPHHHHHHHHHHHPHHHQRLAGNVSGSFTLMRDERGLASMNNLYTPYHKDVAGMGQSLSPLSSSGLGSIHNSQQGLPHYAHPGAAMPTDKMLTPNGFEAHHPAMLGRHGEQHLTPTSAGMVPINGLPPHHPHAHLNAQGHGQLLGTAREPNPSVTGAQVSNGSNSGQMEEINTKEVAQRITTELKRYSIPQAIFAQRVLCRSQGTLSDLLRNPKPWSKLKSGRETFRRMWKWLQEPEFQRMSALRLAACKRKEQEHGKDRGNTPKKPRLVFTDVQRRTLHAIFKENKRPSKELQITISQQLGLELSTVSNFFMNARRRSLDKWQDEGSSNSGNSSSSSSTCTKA
Sequence of Paired box protein Pax-6 (Homo sapiens) (P26367 whole entry, looked up): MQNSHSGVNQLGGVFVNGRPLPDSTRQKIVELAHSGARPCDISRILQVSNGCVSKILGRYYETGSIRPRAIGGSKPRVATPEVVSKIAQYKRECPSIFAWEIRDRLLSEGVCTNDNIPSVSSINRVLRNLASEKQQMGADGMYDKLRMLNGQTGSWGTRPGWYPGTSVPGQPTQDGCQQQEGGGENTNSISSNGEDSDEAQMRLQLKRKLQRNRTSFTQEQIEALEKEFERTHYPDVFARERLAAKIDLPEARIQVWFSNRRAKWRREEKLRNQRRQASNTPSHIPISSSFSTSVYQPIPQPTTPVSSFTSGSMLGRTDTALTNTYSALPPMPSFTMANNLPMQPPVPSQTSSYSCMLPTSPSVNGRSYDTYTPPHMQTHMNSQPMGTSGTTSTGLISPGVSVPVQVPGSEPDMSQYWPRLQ
Sequence of Heat shock factor protein 1 (Homo sapiens) (Q00613 whole entry, looked up): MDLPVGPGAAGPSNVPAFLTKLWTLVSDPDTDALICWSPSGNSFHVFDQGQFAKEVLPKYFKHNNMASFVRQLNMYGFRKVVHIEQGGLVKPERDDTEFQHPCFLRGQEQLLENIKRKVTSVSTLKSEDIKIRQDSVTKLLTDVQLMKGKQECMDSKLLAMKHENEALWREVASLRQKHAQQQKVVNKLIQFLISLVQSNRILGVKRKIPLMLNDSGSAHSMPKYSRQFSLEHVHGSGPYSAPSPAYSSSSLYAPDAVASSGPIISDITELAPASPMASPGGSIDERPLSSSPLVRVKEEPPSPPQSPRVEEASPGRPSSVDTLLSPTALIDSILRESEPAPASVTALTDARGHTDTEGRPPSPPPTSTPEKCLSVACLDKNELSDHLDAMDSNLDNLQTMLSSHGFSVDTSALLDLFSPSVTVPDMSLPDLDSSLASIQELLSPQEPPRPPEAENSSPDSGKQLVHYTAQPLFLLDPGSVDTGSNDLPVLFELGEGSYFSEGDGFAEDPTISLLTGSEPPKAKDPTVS
Sequence of Hypoxia-inducible factor 1-alpha (Homo sapiens) (Q16665 whole entry, looked up): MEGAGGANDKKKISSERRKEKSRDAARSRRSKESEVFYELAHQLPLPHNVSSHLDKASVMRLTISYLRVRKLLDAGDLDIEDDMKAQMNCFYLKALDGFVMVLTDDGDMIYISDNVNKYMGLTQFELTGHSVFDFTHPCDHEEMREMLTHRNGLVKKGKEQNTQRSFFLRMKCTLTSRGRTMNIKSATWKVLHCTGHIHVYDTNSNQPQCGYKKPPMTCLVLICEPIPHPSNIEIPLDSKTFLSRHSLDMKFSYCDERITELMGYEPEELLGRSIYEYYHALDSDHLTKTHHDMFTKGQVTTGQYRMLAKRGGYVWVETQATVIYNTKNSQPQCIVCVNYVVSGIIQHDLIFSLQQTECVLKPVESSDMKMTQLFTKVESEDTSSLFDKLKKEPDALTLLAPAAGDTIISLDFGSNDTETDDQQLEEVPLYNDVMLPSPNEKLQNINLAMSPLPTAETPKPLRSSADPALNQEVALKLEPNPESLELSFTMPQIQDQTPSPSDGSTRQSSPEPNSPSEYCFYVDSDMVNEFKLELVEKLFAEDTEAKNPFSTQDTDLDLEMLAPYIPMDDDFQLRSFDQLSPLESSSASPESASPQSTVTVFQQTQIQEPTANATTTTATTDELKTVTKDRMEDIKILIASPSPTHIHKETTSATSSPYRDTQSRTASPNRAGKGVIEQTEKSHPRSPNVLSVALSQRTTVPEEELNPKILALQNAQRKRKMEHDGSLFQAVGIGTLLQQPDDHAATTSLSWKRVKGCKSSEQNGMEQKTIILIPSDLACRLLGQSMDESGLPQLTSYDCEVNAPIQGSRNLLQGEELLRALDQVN

Turning to `CC12CC1(C)C(=O)N(c1cc(Cl)cc(Cl)c1)C2=O` (stereo unspecified), the outcome in [1], in assay [2], in [3], in assay [4], in assay [5] and in [6] was inactive. Further, the outcome in [7] and in assay [8] was inactive. In addition, the AC50 – broadly, the midpoint of the concentration-response curve, whichever way the signal moves – is 11.1 µM (active) in assay [7] and 4.87 µM (active) [middle of 4 runs] in assay [9].
In the case of `ClC(Cl)=C(Cl)C(Cl)=C(Cl)Cl`, the concentration at half-maximal activity (AC50) in assay [1] is 100 µM (active); in assay [5], 144 µM (active); in assay [6], 152 µM (active); in assay [9] it was 130 µM (active). The call in assay [2], in assay [3], in assay [4] and in assay [8] was inactive.
On to `CCC(C)c1cccc(C(C)CC)c1O` (stereo unspecified), for which the result in [1], in [2], in [5], in [6] and in assay [8] was inactive. In addition, the AC50 in [9] is 5.61 µM (active).
On to `Nc1ccc(N=Nc2ccc(-c3ccc(N=Nc4c(S(=O)(=O)O)cc5cc(S(=O)(=O)O)c(N=Nc6ccccc6)c(O)c5c4N)cc3)cc2)c(N)c1`, for which the outcome in assay [1], in assay [2], in [3], in [5], in [6] and in assay [7] was inactive. For the same molecule, the call in assay [8] and in [9] was inactive.
On to `NC(=O)O`, for which the outcome in assay [1], in [2], in assay [3], in assay [4], in assay [5] and in assay [6] was inactive. Besides, the result in assay [7], in assay [8] and in [9] was inactive.
On to `Clc1ccc(C2(Cn3cncn3)CC(Br)CO2)c(Cl)c1` (stereo unspecified), for which the outcome in [1], in [2] and in assay [8] was inactive. Besides, the AC50 in [3] was 26 µM (active); in assay [5] it was 177 µM (active); in assay [6], 145 µM (active); in [7], 6.34 µM (active); in assay [9] it was 1.23 µM (active).
For `Nc1cccc(Cl)c1`, the outcome in [1], in assay [2], in assay [3], in assay [4], in assay [6] and in assay [7] was inactive. The molecule was called inactive in assay [8] and in assay [9].
As to `CC(C)(c1ccc(OCC2CO2)cc1)c1ccc(OCC2CO2)cc1` (stereo unspecified), the AC50 is 58 µM (active) in assay [1]; 31.2 µM (active) in assay [3]; 60.5 µM (active) in assay [5]; 31.8 µM (active) in assay [6]; 39.2 µM (active) in assay [8]; 8.18 µM (active) in [9]. For the same molecule, the outcome in assay [2], in [4] and in assay [7] was inactive.
With `CCC[CH2][Sn]([CH2]CCC)([CH2]CCC)[O]C(=O)c1ccccc1`, the result in assay [1], in [2], in [3], in assay [6], in assay [8] and in assay [9] was inactive.
`COc1ccc(C=O)cc1OC`: the call in assay [1], in assay [2], in [3], in assay [4], in assay [5] and in assay [6] was inactive. Besides, the outcome in [7] and in assay [8] was inactive. Further, the AC50 in assay [9] was 32 µM (active).
With `Nc1cccc2ccccc12`, the call in assay [1], in [2], in assay [4], in assay [5], in assay [6] and in assay [7] was inactive. Also, the result in [8] was inactive. Moreover, the values for the AC50 in [3] and in assay [9] were 165 µM (active) and 25.7 µM (active), respectively.
`COP(=S)(OC)Oc1ccc(Sc2ccc(OP(=S)(OC)OC)cc2)cc1`: the result in [1], in [2] and in assay [4] was inactive. The AC50 in assay [3] was 39.3 µM (active); in assay [5], 27 µM (active); in assay [6] it was 57.7 µM (active); in assay [7] it was 8.08 µM (active); in assay [8], 49.2 µM (active); in [9], 2.83 µM (active).
Regarding `O=C(O)C(F)(F)C(F)(F)C(F)(F)C(F)(F)C(F)(F)C(F)(F)F`, the call in [1], in [2], in assay [4], in [5], in assay [6] and in [7] was inactive. In addition, the outcome in assay [8] and in assay [9] was inactive. Moreover, the AC50 in [9] was 40.2 µM (active).
In the case of `CCCCCCCCc1ccc(O)cc1`, the molecule was called inactive in [1], in assay [2], in assay [3], in [5], in assay [6] and in assay [7]. In addition, the molecule was classed as inactive in assay [8] and in [9].
Regarding `CCN1CCC2(CC1)COc1cc3c(cc12)N(C(=O)c1ccc(-c2ccc(-c4nnc(C)o4)cc2C)cc1)CC3`, the result in assay [1], in assay [2], in assay [3], in assay [5], in assay [6] and in assay [7] was inactive. The result in assay [8] and in assay [9] was inactive.
`Clc1ccc(COC(Cn2ccnc2)c2ccc(Cl)cc2Cl)cc1` (stereo unspecified): the call in assay [1], in assay [2], in assay [4], in assay [5], in assay [6] and in [7] was inactive. The call in assay [8] was inactive. In addition, the AC50 in assay [9] is 0.697 µM (active).
Consider `CC(C)C1CCC(Cc2ccc(Cl)cc2)C1(O)Cn1cncn1` (stereo unspecified), for which the molecule was classed as inactive in assay [1], in [2], in [3], in assay [4], in [5] and in assay [7]. The molecule was classed as inactive in assay [8]. The AC50 in [6] was 11 µM (active); in [9], 1.04 µM (active).
